# Inconclusive results are not listed. Where a call stands in place of a potency, no number is given. Activity calls are given as the source filed them. Calls come from the whole dose curve; as a rule, active = well fitted cell-killing curve with a large enough effect in the repeat runs; inconclusive = weak or mixed curves, or effect the other way; inactive = no such curve, though single readings can be large or run the other way.
# Assay: qHTS assay to identify small molecule agonists of the RXR signaling pathway - cell viability counter screen (AID 1159529); note: nearly all actives have a fitted effect of over 50% in size
# Conditions: RXR-alpha-bla HEK293T viability, CellTiter-Glo, 16 h; series mostly up to 76.8 µM
# Description: National Center for Advancing Translational Sciences [NCATS]
# NIH Chemical Genomics Center [NCGC]
# U.S. Environmental Protection Agency [EPA]
# National Institutes of Environmental Health Sciences [NIEHS]
# National Toxicology Program [NTP]
# U.S. Food and Drug Administration [FDA]
# The Retinoid X receptor (RXR), a nuclear hormone receptor expressed in liver, spleen, placenta, epidermis, central nervous system. These receptors are able to form homo and heterodimers with other nuclear receptors and due to this heterodimerizing ability, RXR functions as master regulators producing diverse physiological effects. Three subtypes of RXR exist; alpha, beta and gamma. Retinoid X receptor alpha (RXR-alpha) has potential roles in metabolic signaling pathways, skin alopecia, dermal cysts, cardiac development, insulin sensitization etc. Therefore screening environmental chemicals on RXR-alpha signaling can be used for the studies focused on such therapeutic applications. For quantification of RXR-alpha ligands signaling, GeneBLAzer RXR alpha-UAS-bla HEK 293T (Life Technologies, Carlsbad, CA) cells containing a beta-lactamase reporter-gene under control of Retinoid X receptor-alpha response element were used to screen Tox21 10K library. The cytotoxicity of the Tox21 compound library against the RXR-alpha HEK 293T cell line was tested in parallel by measuring cell viability using CellTiter-Glo assay (Promega Corporation, Madison, WI) in the same wells.
# Tox21 Assay Protocol Summary:
# RXR-alpha HEK 293T cells were dispensed at 2,000 cells/6 uL of assay medium containing 2% charcoal-stripped FBS using a Multidrop Combi (ThermoFisher Scientific, Waltham, MA) dispenser. The assay was performed in black wall/clear-bottom 1536-well plates (Greiner Bio-One North America Inc. Monroe, NC). Tetraoctyl ammonium bromide was used as a positive control in the cytotoxicity screen. After the assay plates were incubated at 37 C and 5% CO2 for 5 hr, 23 nL of compounds dissolved in DMSO, positive control or DMSO only were transferred to the assay plate by a Pintool station (Kalypsys, San Diego, CA). The assay plates were incubated at 37 C and 5% CO2 for 16 hr. One uL of LiveBLAzer B/G FRET substrate (Life Technologies) was added using a Flying Reagent Dispenser (FRD) (Aurora Discovery, San Diego, CA) and the plates were incubated at room temperature for 2 hr. Fluorescence intensity (405 nm excitation, 460/530 nm emission) was measured using an Envision plate reader (PerkinElmer, Shelton, CT). For cytotoxicity, 4 uL/well of CellTiter-Glo reagent was added into the assay plates using an FRD. After 30 min incubation at room temperature, the luminescence intensity was measured using a ViewLux plate reader (PerkinElmer).
# Potency is the fitted concentration of half-maximal effect.
row,Compound,Potency
1,C=CC(=O)OCCCCO,inactive
2,CC(O)(CS(=O)(=O)c1ccc(F)cc1)C(=O)Nc1ccc(C#N)c(C(F)(F)F)c1 (stereo not given),22.7 µM (active)
3,N#Cc1ccc(Cl)cc1,inactive
4,Cc1ccc2ccccc2c1,inactive
5,CNC(C)Cc1ccccc1OC (stereo not given),inactive
6,CCC(Cl)CCl (stereo not given),inactive
7,Oc1ccc(Cl)c(Cl)c1Cl,inactive
8,O=C1NCN(c2ccccc2)C12CCN(CCCOc1ccc(F)cc1)CC2,inactive
9,CN1[C@@H]2CC[C@H]1CC(OC(=O)c1cc(Cl)cc(Cl)c1)C2 (stereo not given in full),3.79 µM (active)
10,CCOC(=O)[C@]1(c2ccccc2)Oc2ccccc2[C@@H]1N,inactive
11,C/C(=C\c1ccccc1)[N+](=O)[O-],inactive
12,CCc1ccc(C(=O)NN(C(=O)c2cc(C)cc(C)c2)C(C)(C)C)cc1,inactive
13,C/C=C/C=O,inactive
14,CCOP(=S)(OCC)SCSCC,inactive
15,C=CC[C@]1(O)CC[C@H]2[C@@H]3CCC4=CC(=O)CCC4=C3C=C[C@@]21C,23.9 µM (active)
16,ClP(Cl)(Cl)(Cl)Cl,inactive
17,O=Cc1ccc(Cl)cc1Cl,inactive
18,Nc1ccc(N=Nc2ccc(-c3ccc(N=Nc4c(S(=O)(=O)O)cc5cc(S(=O)(=O)O)c(N=Nc6ccccc6)c(O)c5c4N)cc3)cc2)c(N)c1,inactive
19,CC(=O)C(C)(C)C,inactive
20,CCBr,inactive

row,Compound,Potency
1,COC(=O)c1cncn1C(C)c1ccccc1 (stereo not given),inactive
2,Brc1ccccc1,inactive
3,CCCCCCCCCCOC(=O)c1ccccc1C(=O)OCCCCCCCCCC,inactive
4,Cc1cc(=O)[nH]o1,inactive
5,O=C1c2ccccc2C(=O)C1C(=O)C(c1ccccc1)c1ccccc1,inactive
6,CN1C(=O)C(O)N=C(c2ccccc2)c2cc(Cl)ccc21 (stereo not given),inactive
7,S=C=NCc1ccccc1,inactive
8,ClCc1cccc(Cl)c1,inactive
9,CCCCc1c(C)nc(NCC)nc1OS(=O)(=O)N(C)C,inactive
10,O=NN1CCCCCC1,inactive
11,CN(C)c1ccc(N(C)C)cc1,inactive
12,BrCCCCBr,inactive
13,C[C@]12CC[C@H]3[C@@H](CCC4=CC(=O)CC[C@@H]43)[C@@H]1CC[C@@H]2OC(=O)CCC1CCCCC1,inactive
14,Nc1ccc([N+](=O)[O-])cc1[N+](=O)[O-],inactive
15,CCOP(=O)(OCC)O/C(=C/Cl)c1ccc(Cl)cc1Cl,inactive
16,OC(c1ccc(Cl)cc1)(c1ccc(Cl)cc1)c1cccnc1,inactive
17,CCOS(C)(=O)=O,inactive
18,CC1C(=O)C[C@]2(C(C)C)C[C@H]12 (stereo not given in full),inactive
19,O=C(NCc1cccnc1)Nc1ccc([N+](=O)[O-])cc1,inactive
20,O=C(Nc1ccccc1)Nc1cnns1,inactive

# — PubChem BioAssay (Tox21)
